This note sets out measurements from PubChem BioAssay (NCI).

What all share (assay): NCI-60 one-dose screen, 48 h (100 = growth as untreated, 0 = no growth, -100 = all killed)
Details in all cases: 10 µM unless noted

The test system of experiment [1] is T-47D breast.
In experiment [2] the test system is BT-549 breast.
The subject of experiment [3] is MDA-MB-435 melanoma.
Experiment [4] relates to SW-620 colon.
Experiment [5] relates to MCF7 breast.
Experiment [6] concerns HCT-116 colon.
Experiment [7] has as its system HCC-2998 colon.
Experiment [8] has as its system KM12 colon.

Molecules are shown by their SMILES. Compounds without any hit were thinned out: in the full panel of roughly 83,000, 20% have a hit.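 Interpretation: 100, growth as untreated; towards 0, rising growth inhibition; 0, no net growth; 0 to -100, cell death. Compounds scoring below 10 were considered active.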 Values without a mark were called inactive. The source made the active and inactive calls.

Take `CCN(C(=O)CCl)C(C)(C)C(SSSC(c1ccc(Cl)cc1)C(C)(C)N(CC)C(=O)CCl)c1ccc(Cl)cc1` (stereo not drawn): the growth in experiment [1] is 87.1%; in experiment [2] it was 85.8%; in experiment [3], 36.4%; in experiment [4], 72.6%; in experiment [5] it was 57.1%; in experiment [6] it was 48%. In addition, the growth in experiment [7] and in experiment [8] was 85.6% each time.
In the case of `CCCCSc1ncnc2c1ncn2C1CCCCO1` (stereo not drawn), the growth was 104% in experiment [1]; 107% in experiment [2]; 115% in experiment [3]; 107% in experiment [4]; 91.5% in experiment [5]; 100% in experiment [6]. For the same compound, the growth was 111% in experiment [7] and 108% in experiment [8].
On to `O=C(NO)c1ccc(CNc2cccc3nc(C4CC4)n(-c4ccccc4)c(=O)c23)cc1`, for which the growth in experiment [1] is 22.9%; in experiment [2] it was 64%; in experiment [3] it was 10.3%; in experiment [4] it was 0.537% (active); in experiment [5], 27.6%; in experiment [6] it was -22.1% (active). Further, the values for the growth in experiment [7] and in experiment [8] were 36% and 8.66% (active), respectively.
As for `CN(C)c1ccc(C2(Cl)c3ccccc3N(C)c3ccccc32)cc1`, the growth in experiment [1] is 33.5%; in experiment [2], 71.9%; in experiment [3] it was 46.7%; in experiment [4], 21.6%; in experiment [5], 50.4%; in experiment [6] it was 5.46% (active). The growth in experiment [7] is 77.4%; in experiment [8], 36.7%.
Regarding `COc1cc(/C=C/c2cc(/C=C/c3ccc(O)c(OC)c3)n(C(=O)c3ccccc3Br)n2)ccc1O`, the growth in experiment [1] was 49%; in experiment [2], 14.5%; in experiment [3], -30.5% (active); in experiment [4], 20.9%; in experiment [5] it was 20.2%; in experiment [6] it was 6.9% (active). The results for the growth in experiment [7] and in experiment [8] were 40.9% and 4.98% (active), respectively.
`N#Cc1ccc(-c2ccc(-c3cccs3)o2)cc1F`: the growth in experiment [1] is 23.7%; in experiment [2], 78%; in experiment [3], 94.8%; in experiment [4], 98.5%; in experiment [5], 26.4%; in experiment [6], 64.5%. Also, the growth in experiment [7] was 91.5%; in experiment [8], 83.2%.
With `Cn1cnc([N+](=O)[O-])c1S(=O)(=O)Oc1cccc2ccccc12`, the growth was -30.9% (active) in experiment [1]; 99.9% in experiment [2]; 67.9% in experiment [3]; 7.26% (active) in experiment [4]; 44.8% in experiment [5]; 17.8% in experiment [6]. Further, the values for the growth in experiment [7] and in experiment [8] were 88.7% and 88.9%, respectively.
Consider `CC(NC(=O)c1ccccc1)C(=O)Nc1ccccc1` (stereo not drawn), for which the growth in experiment [1] was 117%; in experiment [2], 104%; in experiment [3] it was 112%; in experiment [4], 108%; in experiment [5] it was 97.9%; in experiment [6] it was 97.2%. Also, the growth in experiment [7] was 99.4%; in experiment [8], 108%.
On to `COc1ccc(-c2nc(SCCC(C)C)nc(Nc3ccc(C(=O)O)cc3)c2C#N)cc1`, for which the growth in experiment [1] was 71.7%; in experiment [2], 82.6%; in experiment [3], 99.3%; in experiment [4], 101%; in experiment [5] it was 80.5%; in experiment [6] it was 84.4%. Further, the growth was 104% in experiment [7] and 86.3% in experiment [8].
Take `Cc1ccc(C)c(NC(=O)c2sc3c(=O)[nH]cnc3c2C)c1`: the growth in experiment [1] is 86.9%; in experiment [2], 80.2%; in experiment [3], -36% (active); in experiment [4], 42.8%; in experiment [5], 62.8%; in experiment [6], 68.3%. For the same compound, the growth was 87.7% in experiment [7] and 46.2% in experiment [8].
Consider `CCN(CC)CCCC(C)Nc1ccnc2ccc(Oc3ccccc3)cc12` (stereo not drawn), for which the growth was 70.7% in experiment [1]; 67.3% in experiment [2]; 25.8% in experiment [3]; 81.3% in experiment [4]; 69% in experiment [5]; 48.7% in experiment [6]. Further, the growth in experiment [7] is 84%; in experiment [8], 86.3%.
In the case of `CCN(CC)c1ccc(/C=N/NC(=O)C[N+](C)(C)C)cc1`, the growth was 101% in experiment [1]; 103% in experiment [2]; 110% in experiment [3]; 101% in experiment [4]; 96.9% in experiment [5]; 102% in experiment [6]. The growth in experiment [7] is 104%; in experiment [8], 102%.
Consider `COc1cccc(C2C(C#N)=C(N)Oc3cc4c(cc32)OCO4)c1` (stereo not drawn), for which the growth in experiment [1] is 59.9%; in experiment [2] it was 24%; in experiment [3], -12.3% (active); in experiment [4], 26.9%; in experiment [5], 13.2%; in experiment [6], 5.12% (active). Further, the values for the growth in experiment [7] and in experiment [8] were 21.8% and 0.487% (active), respectively.
With `Cc1cccc(/C=N/n2c(-c3ccc(Cl)cc3)nc3c(Br)cc(Br)cc3c2=O)c1`, the growth in experiment [1] was 44.4%; in experiment [2] it was 88%; in experiment [3], 66%; in experiment [4], 59.1%; in experiment [5], 36.7%; in experiment [6], 22.2%. The growth is 55.6% in experiment [7] and 52.4% in experiment [8].
As for `COc1ccc(/C=C/c2nc(NCCCN(C)C)c3ccccc3n2)cc1`, the growth was 81.1% in experiment [1]; 47.3% in experiment [2]; -57.9% (active) in experiment [3]; 4.57% (active) in experiment [4]; -67% (active) in experiment [5]; 38% in experiment [6]. In addition, the growth in experiment [7] is 28.3%; in experiment [8], 32.1%.
As to `O/N=C1\c2ccccc2-c2ccc(Br)cc21`, the growth in experiment [1] was 97.2%; in experiment [2] it was 115%; in experiment [3], 113%; in experiment [4], 119%; in experiment [5] it was 91.1%; in experiment [6], 114%. In addition, the figures for the growth in experiment [7] and in experiment [8] were 102% and 115%, respectively.
